Assay [1] can be described thus: Primary qHTS for inhibitors of SARS-S pseudo-typed particle cell entry (AID 1479145). Further: nearly all actives have a fitted effect of over 45% in size. Further: potency means the concentration at half of the fitted maximal effect.
Assay [2] is described as follows: Primary qHTS for Vero E6 cytotoxicity: counterscreen for inhibitors of SARS-S pseudo-typed particle cell entry (AID 1479150). A general note: In qHTS, concentration-response curves come from the screen itself.
Assay [3] can be described thus: Primary qHTS for Huh7 cytotoxicity: counterscreen for inhibitors of MERS-S pseudotyped particle cell entry (AID 1479147).
A short description of assay [4]: Primary qHTS for inhibitors of MERS-S pseudo-typed particle cell entry (AID 1479149). Further: nearly all actives have a fitted effect of over 60% in size. Further: potency means the concentration at half of the fitted maximal effect.
Assay [5] can be described thus: Confirmatory qHTS for VERO E6 Cytotoxicity Assay: Counterscreen for SARS-CoV-2 CPE Assay (AID 1508605). Further: potency means the concentration at half of the fitted maximal effect; nearly all actives have a fitted effect of over 60% in size.

Each structure is given as a SMILES string. Records with an inconclusive call do not appear. Activity calls are given as the source filed them. The call rests on the fitted dose curve.

This note sets out measurements from PubChem BioAssay (NCATS).

Turning to `CC(C)=CCC/C(C)=C/CC/C(C)=C/C(=O)OCC(=O)[C@@]1(O)CC[C@H]2[C@@H]3CCC4=CC(=O)C=C[C@]4(C)[C@H]3[C@@H](O)C[C@@]21C`, the Potency entry in assay [1] and in assay [2] was “inactive” each time.

As for `CCOC(=O)C1=C(C)NC(C)=C(C(=O)OCC)C1c1ccccc1/C=C/C(=O)OC(C)(C)C`, the Potency entry in assay [1], in assay [3] and in assay [2] was “inactive” each time.

With `Cn1c(=O)c2c(ncn2C)n(C)c1=O`, the Potency result in assay [1], in assay [3] and in assay [2] was “inactive” in each case.

Consider `CCCC(=O)O[C@]1(C(=O)CCl)[C@@H](C)C[C@H]2[C@@H]3CCC4=CC(=O)C=C[C@]4(C)[C@@]3(F)C(=O)C[C@@]21C`, for which the Potency entry in assay [1], in assay [3] and in assay [2] was “inactive” throughout.

Regarding `Oc1ccc(O)cc1`, the Potency entry in assay [1] and in assay [2] was “inactive” each time.

Take `Oc1ccc(Cl)cc1Cc1cc(Cl)ccc1O`: in assay [3], the Potency entry was “inactive”.

As for `N/C(=N\N=C\c1ccc(Cl)cc1)N/N=C/c1ccc(Cl)cc1`, the Potency entry in assay [3] and in assay [4] was “inactive” throughout.

Take `CN1CCCC(CC2c3ccccc3Sc3ccccc32)C1` (stereo not given): the Potency in assay [1] is 20000 nM (active). Further, in assay [2], the Potency result was “inactive”.

In the case of `COc1ccc(CCN(C)CCCC(C#N)(c2cc(OC)c(OC)c(OC)c2)C(C)C)cc1OC` (stereo not given), the Potency entry in assay [3] and in assay [4] was “inactive” each time.

On to `CCCCOc1cc(C(=O)OCCN(CC)CC)ccc1N`, for which the Potency entry in assay [1] and in assay [2] was “inactive” throughout.

As for `OCc1cc(C(O)CNCCCCCCOCCCCc2ccccc2)ccc1O` (stereo not given), the Potency result in assay [1] and in assay [2] was “inactive” in each case.

Regarding `CC(C)N=C(N)/N=C(\N)Nc1ccc(Cl)cc1`, the Potency entry in assay [3] and in assay [4] was “inactive” each time.

For the molecule `COc1ccc(-n2nc(CCC(=O)N(C)O)cc2-c2ccc(Cl)cc2)cc1`, the Potency result in assay [1] and in assay [2] was “inactive” each time.

`CN(Cc1cc(Br)cc(Br)c1N)C1CCCCC1`: the Potency result in assay [3], in assay [4] and in assay [2] was “inactive” in each case.

With `CN(C)c1ccc(C(=C2C=CC(=[N+](C)C)C=C2)c2ccc(N(C)C)cc2)cc1`, the Potency in assay [1] was 1000 nM (active); in assay [4], 1120 nM (active).

Consider `OC[C@H]1O[C@@H](n2cnc3c(=S)nc[nH]c32)[C@H](O)[C@@H]1O`, for which the Potency result in assay [1] and in assay [4] was “inactive” in each case.

For the molecule `CCN(CC)C(=O)Nc1ccc(OCC(O)CNC(C)(C)C)c(C(C)=O)c1` (stereo not given), the Potency result in assay [3], in assay [4] and in assay [2] was “inactive” throughout.

For `CC(=O)Oc1ccc(C2(c3ccc(OC(C)=O)cc3)Oc3ccccc3NC2=O)cc1`, the Potency entry in assay [3] and in assay [4] was “inactive” each time.

On to `CN(C)c1ccc(C(=C2C=CC(=[N+](C)C)C=C2)c2ccccc2)cc1`, for which the results for the Potency in assay [1] and in assay [4] were 2240 nM (active) and 891 nM (active), respectively.

Take `Oc1c(I)cc(Cl)c2cccnc12`: the Potency result in assay [1] and in assay [2] was “inactive” throughout. In addition, the Potency in assay [5] was 3160 nM (active).

With `C1CCC(C(CC2CCCCN2)C2CCCCC2)CC1` (stereo not given), the Potency in assay [1] is 25100 nM (active); in assay [4], 10000 nM (active).

Regarding `CCN(CC)CCOC(=O)C(Cc1cccc2ccccc12)CC1CCCO1` (stereo not given), the Potency result in assay [3], in assay [4] and in assay [2] was “inactive” throughout.

Consider `CCCCCCCCCCCCOS(=O)(=O)O`, for which the Potency result in assay [3], in assay [4] and in assay [2] was “inactive” in each case.

For `CCOC(=O)OCC/C(SC(=O)OCC)=C(\C)N(C=O)Cc1cnc(C)nc1N`, the Potency result in assay [3], in assay [4] and in assay [2] was “inactive” each time.

Turning to `COc1cc(NS(=O)(=O)c2ccc(N)cc2)ncn1`, the Potency entry in assay [3], in assay [4] and in assay [2] was “inactive” each time.

Consider `NS(=O)(=O)c1cc(C(=O)O)c(NCc2ccco2)cc1Cl`, for which the Potency result in assay [3], in assay [4] and in assay [2] was “inactive” each time.

As for `O=c1oc2c(O)c(O)cc3c(=O)oc4c(O)c(O)cc1c4c23`, the Potency entry in assay [3], in assay [4] and in assay [2] was “inactive” throughout.

As to `C(=C\c1ccccc1)/CN1CCN(C(c2ccccc2)c2ccccc2)CC1`, the Potency result in assay [3], in assay [4] and in assay [2] was “inactive” throughout.

Regarding `O=C1O[C@H]([C@@H](O)CO)C(O)=C1O`, the Potency result in assay [3], in assay [4] and in assay [2] was “inactive” throughout.

On to `CN(C)CCN(Cc1ccccc1)c1ccccn1`, for which the Potency entry in assay [3], in assay [4] and in assay [2] was “inactive” throughout.

With `c1ccc(CC2=NCCN2)cc1`, the Potency result in assay [3], in assay [4] and in assay [2] was “inactive” throughout.

As to `CCOC(=O)[C@H](CCc1ccccc1)N[C@@H](C)C(=O)N1C(=O)N(C)C[C@H]1C(=O)O`, the Potency result in assay [3], in assay [4] and in assay [2] was “inactive” each time.

With `OCc1ccccc1O`, the Potency entry in assay [3], in assay [4] and in assay [2] was “inactive” each time.

In the case of `CN1CCN(c2c(F)cc3c(=O)c(C(=O)O)cn(CCF)c3c2F)CC1`, the Potency result in assay [3], in assay [4] and in assay [2] was “inactive” in each case.

With `CC(=O)Nc1ccc(S(=O)(=O)Nc2ccc([N+](=O)[O-])cc2)cc1`, the Potency entry in assay [3], in assay [4] and in assay [2] was “inactive” throughout.

On to `CCOC(=O)OC(C)OC1=C(C(=O)Nc2ccccn2)N(C)S(=O)(=O)c2ccccc21` (stereo not given), for which the Potency result in assay [3], in assay [4] and in assay [2] was “inactive” each time.

As to `C[C@@H](C1=C(CCN(C)C)Cc2ccccc21)c1ccccn1`, the Potency entry in assay [3], in assay [4] and in assay [2] was “inactive” each time.

As for `CCOCCOC(=O)/C=C/c1ccc(OC)cc1`, the Potency result in assay [3], in assay [4] and in assay [2] was “inactive” in each case.

With `COc1ccc(C(Cl)=C(c2ccc(OC)cc2)c2ccc(OC)cc2)cc1`, the Potency result in assay [3], in assay [4] and in assay [2] was “inactive” each time.

Consider `CN(C)CCC(c1ccccc1)c1ccccn1` (stereo not given), for which the Potency entry in assay [3], in assay [4] and in assay [2] was “inactive” in each case.

Turning to `CC(=O)OCC(=O)Nc1cc(C#N)cc(NC(=O)COC(C)=O)c1Cl`, the Potency entry in assay [3], in assay [4] and in assay [2] was “inactive” in each case.

Turning to `Nc1c(NC/C=C\COc2cc(CN3CCCCC3)ccn2)c(=O)c1=O`, the Potency result in assay [3], in assay [4] and in assay [2] was “inactive” throughout.
